These results are taken from ChEMBL document CHEMBL4513146, “CO-ADD screening of Karazin Kharkiv National University (Ukraine) compounds”.

A word on the Inhibition: it is the drop in the measured response relative to a control, in per cent.

One assay deals with Staphylococcus aureus. Particulars: Concentration 32 ug.mL-1;; ASSAY_TEST Inhibition of Bacterial Growth; detection method Absorption (OD600); MEDIA CAMHB; plate type 384well; NBS; CORNING #3640; time 18 hr.
Another assay has as its system Escherichia coli. Particulars: Concentration 32 ug.mL-1;; ASSAY_TEST Inhibition of Bacterial Growth; detection method Absorption (OD600); MEDIA CAMHB; plate type 384well; NBS; CORNING #3640; time 18 hr.

Measured potencies and affinities stand elsewhere.

For `COc1ccccc1NC(=O)Cn1nc2c(SC3CCCCC3)nccn2c1=O`, the values for the Inhibition with Staphylococcus aureus and with Escherichia coli were -13.71% and -14.54%, respectively.
With `CCc1ccc(NC(=O)Cn2nc3c4cc(-c5ccc(Cl)cc5)nn4ccn3c2=O)cc1`, the Inhibition worked out at 10.21% in the assay on Staphylococcus aureus and 3.59% in the assay on Escherichia coli.
With `O=S(=O)(c1ccc2nncn2c1)N(Cc1ccccc1F)c1ccc2c(c1)OCO2`, the Inhibition with Staphylococcus aureus is given as 12.13%; in the assay with Escherichia coli, -4.11%.
Taken in the same sequence, the figures for `COc1ccc(-c2cc3c4nn(CC(=O)Nc5cc(C)cc(C)c5)c(=O)n4ccn3n2)cc1` were 1.97% and 7.1%.
Regarding `O=C(Cn1nc2c(Sc3cccc(F)c3)nccn2c1=O)N1CCN(c2ccccc2)CC1`, the results for the Inhibition with Staphylococcus aureus and in the assay on Escherichia coli were 1.07% and 1.18%, respectively.
As for `COC(=O)c1ccc(CN(c2ccc(F)cc2)S(=O)(=O)c2cccn3c(C)nnc23)o1`, the Inhibition is on record as 11.5% in the assay on Staphylococcus aureus and -1.28% in the assay on Escherichia coli.
